# According to PubChem BioAssay (NCI):
# Where “and” joins values, the source holds several entries; their conditions need not be identical. Identical values can stand only once. Compounds without any hit were thinned out: in the full panel of roughly 83,000, 20% have a hit.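 In brief: 96-well plates, 48 h treatment, single concentration, percent growth endpoint.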 Unmarked numbers belong to inactive results. Calls of active or inactive are those of the source. Rule for the calls: active = growth percent below 10; inactive = the rest.
# Test system: MDA-MB-468 breast
# Assay: NCI-60 one-dose screen, 48 h (100 = growth as untreated, 0 = no growth, -100 = all killed)
# Conditions: 10 µM unless noted
row,SMILES,growth
1,COc1cc(C2CC(c3ccc(Cl)cc3)=NN2C(C)=O)ccc1Oc1ccnc2cc(Cl)ccc12 (stereo not given),67.4%
2,CC1CCC2(OC1)OC1CC3C4CC=C5CC(O)CCC5(C)C4CCC3(C)C1C2C (stereo not given),89.4%
3,O=C(Nc1ccsc1C(=O)NC1CCCCC1)c1ccc(F)cc1,101%
4,O=C(Nc1ccncc1)C(=O)c1cn(S(=O)(=O)c2cccc3ccccc23)c2ccccc12,19.5%
5,CC(C)(C)c1ccc(OC(=O)Nc2ccccc2)cc1,112%
6,O=C1Nc2cc(OC(F)(F)F)ccc2Oc2ccc(-c3ccnc(N4CC[C@H](O)C4)c3)cc21,-28.9% (active)
7,Cn1c(/C=C(\C#N)c2ccccc2)nc2c(N3CCOCC3)nc(Cl)nc21,-47.9% (active)
8,COc1ccc(-c2cc(/C=C/C(=O)c3cc(OC)c(OC)c(OC)c3)[nH]n2)cc1OC,-63.8% (active)
9,COc1c(-c2c3sc(=O)[nH]c3nc3c2c(=O)[nH]n3C(C)C)cc2c(c1OC)OCO2,102%
10,Cc1cc(C)n(C(=O)c2nn(-c3ccc(Cl)cc3)cc2O)n1,64.6%
11,c1ccc2[nH]c(SSc3nc4ncncc4[nH]3)nc2c1,11.3%
12,COc1ccc(C(=O)/C=C/c2cccc(Nc3ccnc4cc(Cl)ccc34)c2)cc1,-2.59% (active)
13,CCN1CCN(c2cc(C(=O)Nc3nc(-c4cc(OC)c(OC)c(OC)c4)cs3)cc(C(F)(F)F)c2)CC1,84.8%
14,CCCC(=O)Oc1ccc(CC)cc1,117%
15,CCN(CC)CCN1C(=O)c2c(c3c4ccccc4[nH]c3c3[nH]c4ccccc4c23)C1=O,89.2%
16,COc1ccc(C(=O)n2nc(CC(=O)NCc3ccccc3)nc2N)cc1,105%
17,CNC(=O)c1cc(-n2ccc3cc(NC(=O)Nc4ccc(N5CCOCC5)c(C(F)(F)F)c4)ccc32)ccn1,95.2%
18,COc1cc2ncnc(Oc3ccc(NC(=O)Nc4ccc(CN5CCOCC5)c(C(F)(F)F)c4)c4ccccc34)c2cc1OC,-12.3% (active)
19,O=S(=O)(Oc1ccc(-c2cn3ccoc3n2)cc1)C1CCCCC1,92.3%
20,COc1ccc([N+](=O)[O-])cc1OC,108% and 101%

row,SMILES,growth
1,COc1ccc(Nc2ncccc2/C=C/C(=O)c2cc(OC)c(OC)c(OC)c2)cc1,-62.1% (active)
2,O=C(Nc1ccc2cc3ccc(NC(=O)NC4CCCCC4)cc3nc2c1)NC1CCCCC1,105%
3,O=C1/C(=C/c2ccc(Cl)cc2)CN(C(=O)CCN2CCC(=NO)CC2)C/C1=C\c1ccc(Cl)cc1,-65.3% (active)
4,COc1ccc(NC(=O)c2sc3nc(C)c(C(=O)/C=C/c4ccccc4)cc3c2N)cc1,44.4%
5,Clc1ccc(Oc2ccc(Nc3ncnc4onc(-c5ccccc5)c34)cc2)c(Cl)c1,95.1%
6,O=C(Nc1cccc(-n2cc(-c3ccncc3)c(-c3cc(O)cc(Cl)c3)n2)c1)Nc1ccc(Cl)c(C(F)(F)F)c1,5.22% (active)
7,COc1ccc2c(Cl)cc(NC(=O)Nc3c(C)cccc3C)nc2c1,79.2%
8,CS(=O)(=O)c1ccc(-c2[nH]c3ccc(F)cc3c2/C=N/O)cc1,93.7%
9,O=C(/C=C\c1ccccc1Cl)c1ccccc1,87.5%
10,O=C(/C=C/c1cccc(F)c1)c1cccc(OCCCOc2cccc(C(=O)/C=C/c3cccc(F)c3)c2)c1,75.2%
11,O=C1/C(=C/c2cccc([N+](=O)[O-])c2)COc2ccc(O)cc21,36.9%
12,COc1ccc(/C=C(\C#N)n2nnc3cc(F)c(F)cc32)cc1,8.69% (active)
13,O=C1CS/C(=N\Nc2cc(=O)[nH]c3ccccc23)N1c1ccccc1,96.9%
14,CCOC(=O)/C(=C/c1c(-c2ccccc2)[nH]c2ccccc12)C(=O)c1ccc(Cl)cc1,19.8%
15,CCNCCCn1c2c(c3cc(OC)c(OC)cc3c1=O)C(=O)c1cc(OC)cnc1-2,5.95% (active)
16,Cc1ccc2c(NCCCN(C)C)c3c(C)nn(C)c3nc2c1,22.1%
17,O=[N+]([O-])c1c(F)cccc1Nc1cccc(F)c1,127%
18,COc1cc(-c2nc(SC(C)C)nc(Nc3cccc(C)c3)c2C#N)cc(OC)c1OC,117%
19,CCOC(=O)CNC(=O)C1(NC(=O)CNC(=O)OCc2ccccc2)CCCC1,131%
20,CC1(C)OB(O)c2cc(-c3nc4ccc5[nH]ncc5c4c4c3CCCC4)ccc21,69.5%
